Results reported in PubChem BioAssay (NCI).
About 79,000 compounds went through this panel and 15% of them were active in at least one assay; those are over-represented in the sample as a whole. A number with no mark means an inactive call. Calls of active or inactive are those of the source. Cut-off read from the data, not from the text of the source: active = growth inhibition above about 70%; inactive = the rest.

Assays:
[1] = NCI Yeast Anticancer Drug Screen. Data for the rad50 strain (AID 155);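 note: 0% = growth of vehicle-only cultures of the same strain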; settings: S. cerevisiae rad50 strain growth inhibition; at 50.0 µM; active compounds read high
How it was run: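 Relative growth inhibition (compound vs vehicle) was measured in yeast with a defined repair-gene alteration.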

[2] = NCI Yeast Anticancer Drug Screen. Data for the sgs1 mgt1 strain (AID 161);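 note: 0% = growth of cultures given vehicle only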; settings: S. cerevisiae sgs1 mgt1 strain, at 50.0 µM, active compounds read high
How it was run: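 Mutant yeast exposed to compound; growth scored against vehicle-only wells.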

[3] = NCI Yeast Anticancer Drug Screen. Data for the cln2 rad14 strain (AID 165);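 note: 0% = growth equal to vehicle treated cultures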; settings: S. cerevisiae cln2 rad14 strain, at 50.0 µM, active compounds read high
How it was run: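 The screen exposed genetically defined yeast (cln2 rad14) to test compounds and scored growth inhibition relative to vehicle-treated controls.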

[4] = NCI Yeast Anticancer Drug Screen. Data for the bub3 strain (AID 167); settings: S. cerevisiae bub3 mutant strain, at 50.0 µM, active compounds read high
How it was run: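 Screening used yeast with an engineered genetic alteration affecting cell cycle control. Compound-exposed cultures were compared with vehicle cultures, and reduced growth was taken as inhibition.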

[5] = NCI Yeast Anticancer Drug Screen. Data for the mlh1 rad18 strain (AID 175); settings: S. cerevisiae mlh1 rad18 strain growth inhibition; at 50.0 µM; active compounds read high
How it was run: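 Compound-treated yeast growth, normalised to vehicle controls. Strain bears defined DNA repair mutations.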

[6] = NCI Yeast Anticancer Drug Screen. Data for the mec2-1 strain (AID 157); settings: S. cerevisiae mec2-1 strain, at 50.0 µM, active compounds read high
How it was run: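 Cells of the genetically defined mec2-1 yeast strain are incubated with test compound. Inhibition of growth is calculated against vehicle-treated controls.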

Row | Structure (SMILES) | growth inhibition [1] | growth inhibition [2] | growth inhibition [3] | growth inhibition [4] | growth inhibition [5] | growth inhibition [6]
1 | CC1=C(C)C(=O)O[C@@H]([C@](C)(O)[C@]2(O)CC[C@@]3(O)[C@@H]4C[C@H]5O[C@]56CC=CC(=O)[C@]6(C)[C@H]4CC[C@]23C)C1 | 45.1% | 43.8% | 27.3% | 45.9% | 40.2% | –
2 | CCOP12(OCC)NC(=O)OC1(C(F)(F)F)c1ccccc1O2 (stereo not drawn) | – | -38% | -7% | -26.4% | -36.4% | 3.9%
3 | C1=CC2CCC1C2 | 15.5% | -7.1% | -52% | -5.65% | 7.85% | –
4 | O=C(CCN1CC=C(c2ccccc2)CC1)c1ccc(F)cc1 | 76.5% (active) | 88.6% (active) | 67.5% | 64.2% | 92.3% (active) | –
5 | Clc1ccc(C(c2ccccc2Cl)C(Cl)(Cl)Cl)cc1 (stereo not drawn) | -24.6% | 1.8% | -44.6% | 47.5% | 12.2% | –
6 | O=[N+]([O-])c1ccc(N=Nc2ccc(N(CCCl)CCCl)cc2)cc1 | – | -1.25% | -14.9% | 5% | 23.5% | 14.1%
7 | CN1CCNCC1 | – | -10.5% | -18.4% | 11.5% | 5.75% | -6.55%
8 | Cc1c([As](=O)(O)O)ccc2nc3c(C)c([As](=O)(O)O)ccc3nc12 | – | 15.4% | 9.25% | 2.4% | 21.6% | 1.25%
9 | O=C1OC(=O)C2CC3C(CC12)C1(Cl)C(Cl)=C(Cl)C3(Cl)C1(Cl)Cl (stereo not drawn) | – | – | -5.4% | -17.4% | 3% | -28.2%
10 | O=C(CC(O)C(Cl)(Cl)Cl)CC(O)C(Cl)(Cl)Cl (stereo not drawn) | – | 10.2% | 18% | 20.4% | 13.4% | -0.7%
11 | CC(C)(C)OO | – | 0.95% | -0.6% | 22.4% | -17% | 7.05%
12 | COc1ccc(CCl)cc1CCl | – | -7.25% | 5.85% | -26.4% | -43.7% | -62.8%
13 | COC(=S)NP(=O)(NC(=S)OC)NC(=S)OC | – | 9.65% | -35% | -1.95% | 8.25% | -3.4%
14 | CC[C@@]1(O)C(=O)OCc2c1cc1n(c2=O)Cc2cc3cc(OC)ccc3nc2-1 | – | 86.7% (active) | 80.7% (active) | 83.6% (active) | – | –
15 | CC1=C[C@H]2O[C@@H]3[C@H](OC(=O)CCl)[C@@H](O)[C@](C)(C2(COC(=O)CCl)CC1)[C@@]31CO1 (stereo partly drawn) | – | 92.7% (active) | 91.6% (active) | 92.2% (active) | 91.2% (active) | 92.8% (active)
16 | O=C1CCN(C2(c3ccccc3)CCCCC2)CC1 | – | 3.55% | -5.1% | – | -1.35% | -4.1%
17 | CNc1ccccc1C(=O)O | – | 10.5% | -9.75% | -12.2% | 3.15% | -7.3%
18 | O=C(Nc1cccc(Cl)c1Cl)C(Cl)(Cl)Cl | – | 19.4% | 6.35% | 31.2% | 28.8% | 20.9%
19 | NC(=O)c1cc(N(CCBr)CCBr)c([N+](=O)[O-])cc1[N+](=O)[O-] | – | 17.6% | 14.2% | 16.9% | 9.3% | 1.25%
20 | [Br][Sn]([Br])([CH2][Sn]([Br])([c]1ccccc1)[c]1ccccc1)[c]1ccccc1 | – | – | – | – | 81.7% (active) | –
21 | CCC[As](=O)(O)c1ccc(Cl)cc1 | – | 99.2% (active) | 73.5% (active) | 94.7% (active) | 99.2% (active) | 99.5% (active)
22 | CC1(C)N(C(=S)Nc2ccccc2)C1(C)C | – | 5.25% | -26.2% | -5.2% | 5.8% | 1.3%
23 | N#CS.N=C=S.N=C=S.[Co+3].[NH-]CC[NH-].[NH-]CC[NH-] | – | 36.4% | 3.5% | 27.9% | 10.7% | 10.2%

Row | Structure (SMILES) | growth inhibition [1] | growth inhibition [2] | growth inhibition [3] | growth inhibition [4] | growth inhibition [5] | growth inhibition [6]
24 | CC1OCN2CCCCC12 (stereo not drawn) | – | -33.4% | -7.85% | -25.1% | -27.1% | -12.7%
25 | O=[N+]([O-])/C=C\c1c[nH]c2ccc(OCc3ccccc3)cc12 | – | 53.4% | 45.4% | 55.5% | 40.9% | 30.8%
26 | N#CCc1ccccc1CC#N | – | 2.5% | -19.7% | 3.9% | 18.2% | -0.65%
27 | CC(=O)C(=[N+]=[N-])C(=O)N(C)CCC#N | – | 11.2% | 13.7% | 7.25% | 20.9% | 6.25%
28 | CC(Cl)CN1CCN(CC(C)Cl)CC1 (stereo not drawn) | – | 34.4% | 4.4% | 31.9% | -10.3% | -16.7%
29 | C[n+]1ccc2ccccc2c1-c1c2ccccc2cc[n+]1C | – | -2.55% | 18.9% | 3% | 6.05% | 3.65%
30 | CCC1(c2ccc(C)cc2)C(=O)NC(=S)NC1=O | – | 17.2% | 28.6% | 14% | 11.8% | -8.15%
31 | COc1ccccc1OC (tested in a mixture with another compound) | – | 26.4% | -17.4% | 14.2% | 16.2% | 16.7%
32 | COc1ccc2c(c1)C1(C)CCN(CCc3ccccc3)C(C2)C1C (stereo not drawn) | – | 20.7% | 0.05% | 6.25% | 24.4% | 15.4%
33 | CN(C)C(=S)Oc1ccc(Cl)cc1S(=O)(=O)F | – | 32.4% | 20.4% | -6.7% | 9.6% | 14.2%
34 | ClCc1nc(-c2ccco2)no1 | – | 20.6% | -42.5% | 4.55% | 29.9% | 51.2%
35 | CN1C2CCC1C(Br)C(=O)C2 (stereo not drawn) | – | – | – | – | -51.2% | –
36 | CC(C)C(C)(O)C#N (stereo not drawn) | – | 2.6% | -23.4% | 2.9% | 17.9% | -2.1%
37 | CC(=O)OC1CC2(O)C3CCC4CC(O)CCC4(C)C3CCC2(C)C1C1=CC(=O)OC1 (stereo not drawn) | – | -9.9% | -6.4% | -32.4% | -1.75% | -19.9%
38 | COc1ccc2c(c1OC)C[N+]1(C)CCc3cc4c(cc3C1=C2)OCO4 (stereo not drawn) | – | -12.8% | -1.95% | -2.2% | -2% | -0.5%
39 | CCOP(=S)(NCCCOC)OCC | – | 12.3% | -32.4% | 22.6% | 2.4% | 5.8%
40 | O=[N+]([O-])c1ccc2c(c1)[O][Sn]([I])([I])[O]2 | – | 8.8% | 6.7% | 1.95% | -3.9% | -3.95%
41 | CCOP(=O)(OCC)/C(C#N)=C/c1cccn1C | – | -44% | -17.2% | -21.8% | -7.35% | -32.7%
42 | Cl.[O-]c1cccc2cccnc12.[O-]c1cccc2cccnc12.[O-]c1cccc2cccnc12.[O-]c1cccc2cccnc12.[Ti+4] | – | 92.8% (active) | 91.3% (active) | 92% (active) | 84.6% (active) | 92.8% (active)
43 | O=C(O)C(Cl)Cl | – | 4.45% | -10.1% | -1.6% | 9.45% | -29.6%
44 | N.N.N.N.N.[Co+3].[I-].[N-]=[N+]=[N-] | – | -25.4% | 20.4% | -6.05% | -9.05% | 32.8%
45 | Clc1ccc(N=c2ccc3ccccc3[oH+]2)cc1.Clc1ccc(N=c2ccc3ccccc3[oH+]2)cc1.[Co] | – | 14.8% | -59.2% | -12.8% | 15.6% | -25.4%
